Tau fluor counter: counter-screen for tau fibril formation inhibitors. Potency, µM (top dose mostly 57.7 µM). AID 1463. tau K18 P301L Alexa594 fluorescence, heparin fibrillization. hit rate 0.93% among 280,000; note: nearly all actives have a fitted effect of over 55% in size
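Human K18 P301L tau (15 uM unlabeled plus 0.24 uM Alexa 594-labeled, final) in 100 mM sodium acetate pH 7 was mixed with compound and 20 uM heparin and incubated 6 hr at 37 C.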
Tau fibril FP: tau fibrillization inhibition (FP) | Potency, µM (titrated, usually from 57.7 µM), hits mostly inhibitors | hit rate 0.39% among 280,000 | K18 P301L tau heparin fibrillization, Alexa594 FP, 6 h | P10636; note: nearly all actives have a fitted effect of over 55% in size
Target sequence (P10636 561-689 P618L limits assumed): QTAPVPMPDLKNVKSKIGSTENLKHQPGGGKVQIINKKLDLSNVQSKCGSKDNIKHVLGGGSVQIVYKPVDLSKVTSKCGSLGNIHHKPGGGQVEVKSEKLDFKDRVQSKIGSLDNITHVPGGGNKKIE
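K18 P301L tau (15 uM unlabeled/0.24 uM Alexa 594-labeled, final) + compound + heparin 20 uM final; 100 mM NaOAc pH 7; 6 hr 37 C; ThT 30 uM final added, 1 hr RT; FP ex 555/em 632 nm.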
USP1 inh: USP1/UAF1 (human) deubiquitinase inhibition. recombinant USP1/UAF1, Ub-Rhodamine cleavage fluorescence. Potency, µM (top dose mostly 57.1 µM), usual class: inhibitors. hit rate 0.23% among 390,000. AID 743255; note: nearly all actives have a fitted effect of over 60% in size
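High-throughput fluorogenic screen: 1nM USP1/UAF1 complex, Ub-Rho substrate 150nM final, 50mM HEPES pH 7.8 with 0.5mM EDTA, 0.1 mg/ml BSA, 1mM TCEP and 0.01% Tween-20.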
Tau ThT inhib: tau fibrillization inhibition (ThT binding) | P10636 | recombinant tau K18 P301L (four-repeat tau fragment), heparin-induced fibrillization, ThT fluorescence | Potency, µM (highest dose often 57.4 µM), usual class: inhibitors | hit rate 2.1% among 270,000 | AID 1460; note: nearly all actives have a fitted effect of over 55% in size
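K18 P301L tau (15 uM + 0.24 uM Alexa 594-tagged), heparin 20 uM, NaOAc pH 7, 6 h 37 C; ThT 30 uM, 1 h RT, ex 450/em 510 nm.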
FBPA coupling cs: coupling enzyme interference in Giardia aldolase counter-screen. coupling enzyme system counterscreen, AmpLite Red fluorescence. activity change, negative = inhibition, % at 58.2 µM, hits read low. hit rate 0.67% among 290,000. AID 2472; in the data active = activity change below about -30%
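Fluorescence at 525 nm excitation and 598 nm emission measured inhibition of the coupled detection system without aldolase. Compounds (at 57.5 uM final) were preincubated 10 min at room temperature with coupling enzyme reagent before a 20 min substrate/AmpLite Red step.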
Each line names hits and unclear results; the compound was inactive in the other large screens; ! = not active in a repeat; [ ] = dose if it differs, or a comment. Shown are actives, neighbours in structure and some others; about 2.3% of the full set was active somewhere. Unless noted, calls come from the whole dose curve; as a rule, active = well fitted curve in the direction sought with a large enough effect; inconclusive = small, poorly fitted or top-dose-only effect, or another doubt; inactive = no such curve, though single readings can be large; an effect the other way counts as inactive or inconclusive.

Cc1ccc(Nc2nc(CSc3nnnn3-c3ccccc3)cs2)cc1	Tau fluor counter 11.2µM[quencher], Tau ThT inhib inconclusive
COc1cccc(NC(=O)CN2C(=O)CSc3ccc(S(=O)(=O)N4CCCC4)cc32)c1	Tau fluor counter inconclusive (no result: FBPA coupling cs)
CNNC(=S)Nc1cccc(C(F)(F)F)c1	none
CC1=NN(c2ccccc2)C(=O)/C1=C/C=C/c1ccccc1	Tau fluor counter inconclusive, Tau fibril FP inconclusive, Tau ThT inhib 15.8µM
Fc1cccc2sc(Nc3nnc(-c4ccco4)o3)nc12	Tau ThT inhib 13µM
C/C(=N\Nc1nnc2c3ccccc3n(C)c2n1)c1ccc(C)o1	Tau ThT inhib 14µM
CN1C(=CC=C2C=C(I)C(=O)C(I)=C2)C(C)(C)c2ccccc21	Tau fluor counter 0.71µM[fluorescent], Tau fibril FP inconclusive, Tau ThT inhib 2.2µM
S=C(NCc1ccncc1)Nc1ccc(Cl)cc1Cl	none
Cc1[nH]c2ccccc2c1/C=N/NC(=O)c1cccc(F)c1	Tau fibril FP inconclusive, Tau ThT inhib inconclusive
CCCCCn1c(=O)c(C(=O)c2ccccc2)nc2ccccc21	none
Cc1c(Cc2ccccc2)sc(/N=C/c2c(O)ccc3ccccc23)c1C(N)=O	Tau fluor counter 31.6µM[quencher], Tau fibril FP inconclusive, USP1 inh inconclusive, Tau ThT inhib 28.2µM
Cc1nc2ccc(NC(=O)N(C(C)C)C(C)C)cc2s1	Tau ThT inhib inconclusive
O=C(Nc1cccc(F)c1)c1ccccc1-c1ccccc1	none
NC(CCC(=O)N[C@@H](CS)C(=O)NCC(=O)O)C(=O)O (some centres not stated)	Tau fibril FP inconclusive, Tau ThT inhib 32µM (no result: USP1 inh)
CC1CC2(C)Oc3ccccc3C3OCC1(COC(=O)Nc1ccccc1)C(C)C32 (configuration not stated)	none (no result: USP1 inh)
CC[n+]1ccc(C[n+]2ccccc2)c2ccccc21	Tau fibril FP inconclusive, Tau ThT inhib inconclusive, FBPA coupling cs -31.8
Cc1cc(NC(=O)c2cnc3c(-c4ccccc4)c(C)nn3c2C)ccc1Br	Tau fibril FP inconclusive, Tau ThT inhib inconclusive (no result: FBPA coupling cs)
O=c1oc2ccccc2c(Nc2cc3ccccc3cc2O)c1[N+](=O)[O-]	FBPA coupling cs -56
Cc1ccnc(N/C=C(/NC(=O)c2ccccc2)C(=O)N/N=C\c2ccc(Cl)cc2)n1	Tau fluor counter inconclusive (no result: Tau ThT inhib)
C=CCSc1nc2sc3c(c2c(=O)n1CC)CCc1ccccc1-3	Tau fibril FP 15.8µM, Tau ThT inhib 11.2µM
COC(=O)C1=C(C)NC(=O)/C1=C\c1cc(C)n(-c2ccccc2)c1C	Tau fluor counter inconclusive, Tau ThT inhib 13µM
CCN(C(=O)CSc1nc(-c2ccc(C(C)C)cc2)no1)c1ccccc1	USP1 inh inconclusive (no result: FBPA coupling cs)
C/C(Cn1nnc([N+](=O)[O-])n1)=N\NC(=O)c1ccc(O)cc1	none (no result: Tau ThT inhib)
Cn1nc(-c2ccc(Cl)cc2)nc2c(=O)n(C)c(=O)nc1-2	Tau fibril FP inconclusive, Tau ThT inhib 8.9µM, FBPA coupling cs -76 (no result: USP1 inh)
Cc1cccc(N2CCN(c3nc4ccccc4c4nc(-c5ccccc5)nn34)CC2)c1C	none (no result: FBPA coupling cs)
COc1ccc(N/N=C(/N=Nc2nc(C)cc(=O)[nH]2)c2ccccc2)cc1	Tau fluor counter inconclusive, Tau ThT inhib 4.47µM
COC(=O)[C@H]1O[C@@H](c2cc(OC)c(C)c(OC)c2O)[C@H](C)[C@@H](O)[C@H]1C	none (no result: USP1 inh)
Cc1ccc(NS(=O)(=O)c2ccc3[nH]c4c(c3c2)CCCCC4)cc1	Tau fluor counter 7.94µM[quencher] (no result: FBPA coupling cs)
COc1ccc(C(=O)N2CC(=O)Nc3ccc(C)cc3C2c2ccccc2)c(OC)c1 (configuration not stated)	Tau fibril FP inconclusive, Tau ThT inhib inconclusive (no result: FBPA coupling cs)
O=C(Nc1cccc(Cl)c1)Nc1ccc2c(c1)OCO2	Tau fluor counter 14µM[quencher], Tau ThT inhib inconclusive
Cc1ccc(-c2[nH]ncc2/C=N/n2c(COc3ccccc3)nc3ccccc3c2=O)cc1	none
CCOc1ccc(-c2nn(CC(=O)NC3CCCC3)c3c2cnc2ccc(F)cc23)cc1	none (no result: FBPA coupling cs)
O=C(COCC(=O)Nc1cccc(C(F)(F)F)c1)Nc1cccc(C(F)(F)F)c1	Tau fluor counter inconclusive, Tau fibril FP 11µM
COc1ccc2[nH]c(-c3ccccc3)cc2c1	Tau fluor counter 12.6µM[quencher], Tau ThT inhib inconclusive
Cc1cccc(NC(=O)Cn2c(=O)c3cccn3c3ccccc32)c1C	Tau fluor counter inconclusive, Tau fibril FP 18µM (no result: FBPA coupling cs)
COc1cccc(NC(=O)Cn2c(=O)n(Cc3ccccc3)c(=O)c3c4c(sc32)CN(C(C)=O)CC4)c1	Tau fluor counter inconclusive, Tau fibril FP inconclusive (no result: FBPA coupling cs)
CCc1ccc(NSc2ccccc2[N+](=O)[O-])cc1	Tau fluor counter 14µM[quencher], Tau ThT inhib inconclusive
COc1ccc(-c2oc3ncn4nc(-c5ccc(Cl)cc5)nc4c3c2-c2ccc(OC)cc2)cc1	none (no result: FBPA coupling cs)
COc1cc(Nc2nc(SCc3ccccc3F)nc3ccccc23)cc(OC)c1	Tau fluor counter inconclusive, Tau fibril FP 7.1µM, Tau ThT inhib inconclusive (no result: FBPA coupling cs)
COC(=O)C1=C(O)/C(=C\c2cc(C)n(-c3ccccc3C)c2C)N=C1C	Tau ThT inhib inconclusive, FBPA coupling cs -42
COc1cc2c(cc1OC)CN(c1ccc([N+](=O)[O-])cc1Cl)CC2	Tau fluor counter inconclusive, Tau ThT inhib 7.08µM
CC1=C(C(=O)Nc2ccc(C)cc2)C(c2ccc(Cl)cc2)n2nnnc2N1 (configuration not stated)	Tau fibril FP inconclusive (no result: FBPA coupling cs)
CC(=O)Nc1ccc(C2=NNC(=Nc3cccc(S(=O)(=O)N(C)C)c3)SC2)cc1	Tau fluor counter 14.1µM[quencher], Tau fibril FP inconclusive, USP1 inh 10µM, Tau ThT inhib 7.94µM
CC1CCCN(S(=O)(=O)c2ccc(NC(=O)Cn3nnc(-c4ccccc4F)n3)cc2)C1 (configuration not stated)	Tau fluor counter inconclusive, Tau fibril FP 20µM
CN(C)c1ccc(NC(=O)c2sc(SCC(=O)Nc3ccc(Br)cc3)nc2N)cc1	Tau ThT inhib inconclusive
COc1ccc(NC(=O)C2CCN(c3ccc(Sc4ccc(C)cc4)nn3)CC2)cc1	none (no result: FBPA coupling cs)
O=C(O)[C@H](Cc1ccccc1)NC(=O)N1CCN(c2ccc(F)cc2)CC1	none
COc1cc(-c2cc3n(C)c(C)c(CCC(=O)NCc4ccccc4)c(=O)n3n2)cc(OC)c1OC	none (no result: FBPA coupling cs)
CCOC(=O)N1CCc2c(sc3c2c(=O)n(-c2ccccc2C(F)(F)F)c(=O)n3Cc2ccccc2C)C1	none (no result: FBPA coupling cs)
COc1cc(/C=C2/S/C(=N/S(=O)(=O)c3ccccc3)NC2=O)c([N+](=O)[O-])cc1OC	Tau fluor counter inconclusive, Tau fibril FP inconclusive, Tau ThT inhib 16µM (no result: USP1 inh)
COc1cc(OC)cc(-c2nnc3n2N=C(c2ccc(OC)cc2OC)CS3)c1	none (no result: Tau fluor counter, Tau fibril FP, USP1 inh, Tau ThT inhib)

Screens (PubChem BioAssay)
